Pf apPOL inh – Pf-apPOL inhibitors, biochemical, fluorescence; Plasmodium falciparum apicoplast DNA polymerase (apPOL); Recombinant Pf-apPOL, molecular beacon fluorescence, 1.5 h; inhibition, % at 10 µM; 210,000 tested, 0.25% active; AID 1794808, 2022
mHTT-CaM PPI inh – mutant huntingtin-calmodulin interaction inhibitors – biochemical, AlphaScreen, primary screen | AlphaScreen His-mHTT/GST-CaM binding, luminescence | inhibition, % at 15 µM | 190,000 tested, 3.6% active | AID 1671202, 2021
Large screens that a line does not name were inactive. The entries come from a sample that favours hits as a whole. Cut-off read from the data, not from the text of the source: active = inhibition above about 50%; inactive = the rest.

O=C(Cc1c(F)cccc1Cl)N1CCc2c(nc[nH]c2=O)C1	none
CCNc1cc(N2CCCC(CCC(=O)Nc3ccc4c(c3)OCCO4)C2)ncn1 (stereo unspecified)	none
FC(F)(F)c1cnc(NN2C3CSC2CS3)c(Cl)c1	none (no result: mHTT-CaM PPI inh)
O=[N+]([O-])c1ccc(N2CCCC2)cc1Sc1ccccn1	none
COc1cc(OC)c2ccc(=O)oc2c1C(CC(=O)N1CCN(c2ccccc2)CC1)c1ccc2c(c1)OCO2 (stereo unspecified)	mHTT-CaM PPI inh 69.7
Cc1ccc(NC(=O)c2cc3cc(Cl)ccc3oc2=O)cc1	none
CN1CCc2cc(C(CNC(=O)C(=O)Nc3cccc(C(F)(F)F)c3)N(C)C)ccc21 (stereo unspecified)	mHTT-CaM PPI inh 53
CC(=O)N1CCC2(CC1)N=C(c1ccccc1O)CC(c1ccc(C(C)C)cc1)N2 (stereo unspecified)	none
Cn1c(=O)[nH]c(=O)c2c1nc(NCc1ccco1)n2CC(O)COc1ccc(Cl)cc1 (stereo unspecified)	none
COC(=O)c1ccc2c(c1)C(=O)C(=Cc1cc(OC)ccc1OC)O2	none
O=C1N/C(=C\c2ccc(N3CCCC3)cc2)C(=O)N1Cc1ccccc1Cl	Pf apPOL inh 88
CC1(C)c2ccccc2N2CCC(=O)NC21C=Cc1cccs1 (stereo unspecified)	none (no result: mHTT-CaM PPI inh)
C=CCOc1cc(Br)c(/C=C(\C#N)C(=O)NCc2ccccc2)cc1OC	none
Cn1c(C(=O)Nc2ccc3c(c2)OCO3)cc2c1CCN(Cc1cccc(F)c1)C2	mHTT-CaM PPI inh 52
COc1ccc(Nc2nc(Cl)nc(NC(C)C)n2)cc1	none
COc1ccc(CNC(=O)C2CC(=O)N(c3ccc4oc(C)nc4c3)C2)cc1OC (stereo unspecified)	none
Cc1oc(C2CCN(C(=O)NCc3ccc(F)cc3)CC2)nc1C(=O)N(C)C	none
O=C1CC(Cc2ccccc2)C(=O)N1c1ccccc1F (stereo unspecified)	none
O=[N+]([O-])c1cccc(CSC2=NS(=O)(=O)c3ccccc3N2)c1	none
CC(=O)Nc1c(-c2ccc(Cl)cc2)n[nH]c1C	none
COCCNC(=O)C1CCN(Cc2cc3ccccc3n2Cc2cccc(C)c2)CC1	mHTT-CaM PPI inh 60
COc1ccc(C(=O)N2CCCN(c3ncccc3-c3nc(C)no3)CC2)c(C)c1	none
Cc1cc2c(c(C)c1Cl)C(c1ccc3c(c1)OCO3)CC(O)(c1ccccc1)O2 (stereo unspecified)	mHTT-CaM PPI inh 86
CCNC(=O)N1CC(C(=O)NCC2CC2)CC(c2ccc(F)c(C)c2)C1 (stereo unspecified)	none
CSc1ccc(CNC(=O)C2(n3cccc3)CCCCC2)cc1	none
CCSc1nnc2c(n1)OC(c1cc(OC)c(O)c(OC)c1)Nc1ccccc1-2 (stereo unspecified)	Pf apPOL inh 95
Cc1ccc(C(=O)N2CCN(C(C(=O)N3CCCCC3C)C3CCCC3)CC2)cc1 (stereo unspecified)	none
Cc1ccccc1CNC(=O)c1cn2c(n1)COCC2	none
CNc1ccc(Cl)c2c1C(=O)c1ccccc1C2=O	mHTT-CaM PPI inh 77.0
CCCCC1=NN(C(=O)COc2ccc(Cl)c(C)c2)C(O)(C(F)(F)F)C1 (stereo unspecified)	mHTT-CaM PPI inh 100
CCC(C)NC(=O)c1c[nH]n2c(=O)c(Cc3ccccc3Cl)c(C)nc12 (stereo unspecified)	mHTT-CaM PPI inh 59
O=C(O)c1cc2c3c(c1)C1C=CCC1C(c1ccccc1)N3CC1CC=CC21 (stereo unspecified)	mHTT-CaM PPI inh 94
O=C1CSC(c2ccco2)N1Cc1ccccc1 (stereo unspecified)	none
O=C1OC(c2ccccc2Cl)=N/C1=C\c1ccc(Cl)cc1	none
O=C1C(=Cc2ccc(Br)cc2)Oc2c1ccc(O)c2CN1CCOCC1	mHTT-CaM PPI inh 56.4
O=C1CC(c2ccco2)CC2=C1C(c1ccccc1)C1=C(N2)c2ccccc2C1=O (stereo unspecified)	none
CCC[C@H]1[C@@H](OC(=O)NCc2ccc(C(F)(F)F)cc2)CC[C@@]23CCCN2C(=O)CCC[C@@H]13	mHTT-CaM PPI inh 78.5
CC(C)(C)N(Cc1cn(Cc2ccccc2)nn1)S(=O)(=O)c1ccc(F)cc1Br	none
Cc1nn(-c2ccc(C(=O)NCc3ccccc3)cc2)c2c1C(=O)CC(C)(C)C2	none
CCOc1ccc(C2CC(c3ccccc3O)=NN2)cc1 (stereo unspecified)	none
CC(C)c1ccc(C2C3=C(CCCC3=O)NC3=C2C(=O)c2ccccc23)cc1 (stereo unspecified)	mHTT-CaM PPI inh 75
O=C(c1ccc(F)c(F)c1)N1CCN(c2nc(CN3CCCC3)cs2)CC1	none
COc1ccc(-n2cc(C(=O)N3CCN(c4ccc(F)cc4)CC3)c3ccccc3c2=O)cc1	mHTT-CaM PPI inh 78
Cc1ccc(-n2c(O)cnc2Nc2nc(C)cc(C)n2)cc1	none
Cc1nn(Cc2ccc(Cl)cc2)c(C)c1NC(=O)c1noc2c1CCCC2	mHTT-CaM PPI inh 96
CCc1ccccc1NC(=O)C1c2cc(OC)c(OC)cc2C(=O)N2CCc3ccccc3C12 (stereo unspecified)	mHTT-CaM PPI inh 63

Source: PubChem BioAssay
